The list is not random: actives were taken first. Their share in the collection is about 21%.
Pf growth 48h = Primary qHTS for delayed death inhibitors of the malarial parasite plastid, 48 hour incubation; P. falciparum luciferase growth in erythrocytes, 48 h; Potency, µM (doses to about 28.7 µM), without a hit: at the top dose activity change, negative = inhibition, most hits filed as inhibitors; hit rate 5.9% among 310,000; AID 504832, 2011; note: potency is the fitted concentration of half-maximal effect; % is set by controls: 0 for no effect and ±100 for the full control effect
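Cell-based growth assay: transgenic P. falciparum expressing firefly luciferase, cultured in red cells within RPMI 1640 containing 0.5% w/v Albumax, 24 mM bicarbonate and gentamycin. A drop in luciferase activity indicates inhibition.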
Pf growth 96h = Primary qHTS for delayed death inhibitors of the malarial parasite plastid, 96 hour incubation | hit rate 6.9% among 320,000 | P. falciparum luciferase reporter growth, 96 h | Potency, µM (doses to about 28.7 µM), for inactives: top-dose activity change, negative = inhibition, usual class: inhibitors | AID 504834, 2011; note: potency is the fitted concentration of half-maximal effect; % is set by controls: 0 for no effect and ±100 for the full control effect
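Two parasite generations (96 h, 37 C, 5% CO2) of compound exposure in infected erythrocytes (0.05% parasitemia, 2% hematocrit). Luciferase-reporter P. falciparum; decreased luminescence indicates inhibited growth, aimed at apicoplast-acting delayed death.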
NS1 inh = qHTS Assay for Inhibitors of Influenza NS1 Protein Function; Potency, µM (titrated, usually from 46.1 µM), inactives show top-dose activity, positive = more growth; hit rate 0.4% among 270,000; AID 2326, 2010; calls by dose curve; note: potency is the fitted concentration of half-maximal effect; actives are rising curves; nearly all actives have a fitted effect of over 50% in size
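Recovery from NS1-induced slow growth read by OD600 in budding yeast switched to galactose assay medium (pH 6.0, -URA) at 1:100 dilution. Compound 23 nl per well; the matching strain lacking NS1 serves as control.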
Shiga inhibitor = A qHTS for Small Molecule Inhibitors of Shiga Toxin; Vero cells, Shiga toxin protein synthesis inhibition reporter; inhibition, % at 38.7 µM; hit rate 9.2% among 290,000; AID 2315, 2010; in the data active = inhibition mostly above about 28%, no sharp cut-off; inactive = mostly below about 43%; note: 0% is about no effect
CHX counter = Cycloheximide Counterscreen for Small Molecule Inhibitors of Shiga Toxin | AID 2314, 2010 | max response, % | cell reporter, cycloheximide protein synthesis inhibition counterscreen | hit rate 12% among 300,000; in the data active = max response mostly above about 13%, no sharp cut-off; inactive = mostly below about 14%; note: read at 38.3 µM for the half of the compounds with a filed dose; 0% is about no effect
Active calls of the source: *; ? = inconclusive; nt = not tested or not shown; [ ] = dose if it differs, or a comment. Unless noted, calls come from the whole dose curve; as a rule, active = well fitted inhibition curve with a large enough effect; inconclusive = small, poorly fitted or top-dose-only effect, or another doubt; inactive = no such curve, though single readings can be large or run the other way.

SMILES | Pf growth 48h | Pf growth 96h | NS1 inh | Shiga inhibitor | CHX counter
CCCn1c(SCC(=O)NCC(=O)Nc2ccc(F)c(F)c2F)nc2ccccc2c1=O | -7% | -35% | nt | nt | nt
COc1cccc(C(=O)N(C)C(C)c2nc3ccccc3s2)c1 (centres undefined) | 4% | -2% | -1% | 1 | 4
CC(=O)c1cccc(NC(=O)Nc2c(C)nn(C)c2C)c1 | 19% | -13% | 4% | -4 | -3
COc1ccc(NC(=O)C2CCCN2S(=O)(=O)c2cccc3cccnc23)c(OC)c1 (centres undefined) | -7% | 10µM* | -96% | 8 | 1
O=[N+]([O-])c1cccc(C(=Nc2ccccc2)NO)c1 | 16% | -2% | -5% | 9 | -2
CCCCOc1ccc(C2=NNC(=O)CC2)cc1 | 60% | 18% | 0% | 40* | 15
Cc1cccc(/C=N/NC(=O)c2cccc([N+](=O)[O-])c2)n1 | -9% | -109% | 1% | 3 | -2
Cc1ccc2nc3c(cc(C(N)=S)c(=N)n3CCCOC(C)C)c(=O)n2c1 | 12µM* | 1.5µM* | 5% | 10 | -1
COc1ccc(C2CC(c3cccs3)=NN2C(=O)CN2CCCCC2)cc1 (centres undefined) | -1% | -25%[5.75 µM] | nt | 26* | 11
O=C(Nc1ccc(N2CCOCC2)cc1)c1cccc(S(=O)(=O)N2CCCC2)c1 | -22% | -22% | 3% | -6 | 1
COC(=O)CSc1nc2ncc(Cl)cc2[nH]1 | 25% | 13µM* | 0% | -6 | -1
Cc1ccccc1-c1nc2cc(N)ccc2o1 | 134% | 56% | -45% | 87* | 55*
O=C1/C(=C\Nc2ccc(Cl)cc2)CCN1c1ncccn1 | 203% | 224% | 0% | 89* | 23*
CCOC(=O)N1CCN(c2nc(-c3ccccc3)c3cc(C)ccc3n2)CC1 | 10µM* | ? | -2% | -3 | -2
S=C(Nc1ccc(Br)cc1)N1CCN(C2CCCCC2)CC1 | -6% | 44% | 3% | -6 | -1
Nc1c(C(=O)Nc2ccc(Br)cc2)sc2nc(-c3ccco3)ccc12 | -53% | 0% | 19% | 38* | 29*
COc1cccc(N2C(=O)C3ON(c4ccccc4)C(c4cccs4)C3C2=O)c1 (centres undefined) | nt | 5% | -2% | 13 | -1
COc1ccc(NC(=O)C2=CN3CCS(=O)(=O)N=C3C=C2)c(OC)c1 | -7% | 5% | nt | nt | nt
Cc1ccc2nc3c(cc(C(=O)NCCc4ccccc4)c(=N)n3CCN3CCOCC3)c(=O)n2c1 | -37% | -5% | -4% | 2 | 2
COc1cc(NC(=O)CSc2nnc3ccc(-c4cccnc4)nn23)cc(OC)c1 | 39% | 19% | nt | nt | nt
Cc1ccc(-c2nnn(CC(=O)N3CCC(C)CC3)n2)o1 | nt | 37% | 3% | 22 | 13
CC(=O)Nc1ccc(NC2CCCCC2NS(=O)(=O)c2ccccc2)cc1 (centres undefined) | -5% | 8.3µM* | 1% | -3 | -2
Cc1ccc(N2C(=O)N(c3ccc(C)cc3)C3CS(=O)(=O)CC32)cc1 (centres undefined) | -7% | ? | -1% | 24 | 1
O=C(Nc1ccc(N2CCCCC2)cc1)c1ccc(F)cc1F | 69% | 447% | -1% | 45* | 42*
COc1ccc(C(=O)OCCN2CCOCC2)cc1 | 29% | 14% | 12% | 44* | 25*
SMILES | Pf growth 48h | Pf growth 96h | NS1 inh | Shiga inhibitor | CHX counter
CCOc1cc(N2CCOCC2)c(OCC)cc1NC(=O)Cc1cccc(OC)c1 | ? | ? | -14% | -7 | -4
Cc1cccc(N(C)Cc2nnc(-c3cccc(Br)c3)o2)c1 | 11% | 54% | -4% | 12 | 8
CCOC(=O)c1c(C)[nH]c(C(=O)COC(=O)CSCC(=O)N(CC)CC)c1C | -1% | -21% | 1% | -7 | 5
COc1cccc(OC)c1C(=O)Nc1c(C)n(C)n(-c2ccccc2)c1=O | 5% | 10µM* | 17% | 14 | -1
O=C(Cc1ccc(Cl)cc1)Nc1ccc(S(=O)(=O)N2CCOCC2)cc1 | ? | 6% | -4% | -2 | -5
CNC(=O)CCc1nc(-c2ccc(C(C)(C)C)cc2)no1 | 193% | ? | -8% | 57 | 41*
COc1cccc2c(=O)n(CC(=O)Nc3ccccc3F)ccc12 | 43% | 25% | 26% | 23* | 27*
COc1ccc(-c2ocnc2C(=O)NCc2nn(-c3ccccc3)nc2C)cc1 | -6% | 6% | 0% | 7 | 1
O=C(CCc1nnc(Cc2ccc(-c3ccccc3)cc2)o1)NCCc1cccnc1 | ? | ? | -9% | -5 | -1
C[C@H](NC(=O)c1[nH]cnc1C(=O)Nc1ccc(CNC(=O)OC(C)(C)C)cc1)C(=O)OCc1ccccc1 | 9.3µM* | 30% | -35% | -8 | -3
CC(C)(C)c1nnc(SCC(=O)c2ccccc2)n(N)c1=O | 17% | 14% | ? | 63* | 57*
CCN1CCCC1CNc1ccc(S(C)(=O)=O)cc1[N+](=O)[O-] (centres undefined) | -2% | 0% | -6% | -6 | -4
COC(=O)c1[nH]c2ccc(Cl)cc2c1NC(=O)CCN1CCN(C2CCCCC2)CC1 | 12µM* | 3.7µM* | -6% | -8 | 16
COC(=O)COc1ccc2c(c1)O/C(=C\c1ccco1)C2=O | -19% | 31% | -40% | 38* | 29*
Cc1cc(C)c2[nH]c(=O)c(C(c3nnnn3C3CCCC3)N3CCOCC3)cc2c1 (centres undefined) | 3% | ? | -6% | -15 | -5
Clc1ccc(Oc2ccccc2)c2ncccc12 | -1% | 1% | -7% | -4 | -4
Cc1ccc(-n2nnnc2C(Cl)c2nnnn2-c2ccc(C)cc2)cc1 | -3% | ? | -26% | 23 | 0
COc1ccc2c(c1)[nH]c1c(=O)n(CC3CCCO3)cnc12 (centres undefined) | nt | -12% | -9% | 23 | 28*
COc1ccc(NC(=O)c2ccc3c(c2)C(=O)N(CC2CCCO2)C3=O)cc1 (centres undefined) | 12% | ? | 3% | 21 | -2
O=c1c2cc(F)ccc2[nH]c(=S)n1CCCN1CCOCC1 | 11% | ? | 4% | 14 | -4
O=C(CN1CCN(C(=O)N2CCCCC2)CC1)Nc1ccc(F)cc1 | 19% | ? | -1% | 15 | 0
Cc1cc(C)cc(NC(=O)CSc2nnc(-c3ccccc3)n2N)c1 | 0% | ? | 3% | -10 | 14*
O=C(Nc1ccc2c(c1)CCC2)c1cccc(F)c1 | 175% | 265% | -31% | 113* | 75*
CCN(CC)CC(=O)N1c2ccccc2Oc2c(c(=O)n(C)c(=O)n2C)C1c1cccc([N+](=O)[O-])c1 (centres undefined) | 5.9µM* | ? | -6% | -4 | -4
O=[N+]([O-])c1ccc(-c2nc(NCc3cccnc3)c3ccccc3n2)cc1 | 1% | 15µM* | 0% | 53* | 23*
CCNC(=S)Nc1ccc(N2CCCCC2)cc1 | 85% | -18% | nt | 34 | 25*
COc1ccc(C(=O)Nc2nc3ccccc3s2)cc1 | 169% | 0% | -80% | 22 | 8
CC1(C)NC(=O)N(c2ccccc2Cl)C1(C)NO (centres undefined) | 20% | nt | -2% | 22 | 5
CCOc1c2ccc(C(=O)NCC34CC5CC(CC(C5)C3)C4)cc2nn1CC | -33% | ? | 11% | -4 | 2

Assay outcomes (PubChem BioAssay)
